From ChEMBL document CHEMBL1201862, “PubChem BioAssay data set” (2004) come the findings set out here.

The campaign covered roughly 400,000 compounds. About 2,100 (0.53%) were called active. About 14% were inconclusive and are not listed. How the calls were made is not given here. The list comes from a sample in which actives are over-represented; it also holds similar structures and randomly drawn compounds.

The target of this assay is Ataxin-2 (Homo sapiens) (UniProt Q99700). The assay is described as follows: qHTS for Inhibitors of ATXN expression. It counts as functional. On the technique in general: qHTS replaces the single test concentration by a dilution series.
Ataxin-2 (Homo sapiens), sequence (Q99700 whole entry): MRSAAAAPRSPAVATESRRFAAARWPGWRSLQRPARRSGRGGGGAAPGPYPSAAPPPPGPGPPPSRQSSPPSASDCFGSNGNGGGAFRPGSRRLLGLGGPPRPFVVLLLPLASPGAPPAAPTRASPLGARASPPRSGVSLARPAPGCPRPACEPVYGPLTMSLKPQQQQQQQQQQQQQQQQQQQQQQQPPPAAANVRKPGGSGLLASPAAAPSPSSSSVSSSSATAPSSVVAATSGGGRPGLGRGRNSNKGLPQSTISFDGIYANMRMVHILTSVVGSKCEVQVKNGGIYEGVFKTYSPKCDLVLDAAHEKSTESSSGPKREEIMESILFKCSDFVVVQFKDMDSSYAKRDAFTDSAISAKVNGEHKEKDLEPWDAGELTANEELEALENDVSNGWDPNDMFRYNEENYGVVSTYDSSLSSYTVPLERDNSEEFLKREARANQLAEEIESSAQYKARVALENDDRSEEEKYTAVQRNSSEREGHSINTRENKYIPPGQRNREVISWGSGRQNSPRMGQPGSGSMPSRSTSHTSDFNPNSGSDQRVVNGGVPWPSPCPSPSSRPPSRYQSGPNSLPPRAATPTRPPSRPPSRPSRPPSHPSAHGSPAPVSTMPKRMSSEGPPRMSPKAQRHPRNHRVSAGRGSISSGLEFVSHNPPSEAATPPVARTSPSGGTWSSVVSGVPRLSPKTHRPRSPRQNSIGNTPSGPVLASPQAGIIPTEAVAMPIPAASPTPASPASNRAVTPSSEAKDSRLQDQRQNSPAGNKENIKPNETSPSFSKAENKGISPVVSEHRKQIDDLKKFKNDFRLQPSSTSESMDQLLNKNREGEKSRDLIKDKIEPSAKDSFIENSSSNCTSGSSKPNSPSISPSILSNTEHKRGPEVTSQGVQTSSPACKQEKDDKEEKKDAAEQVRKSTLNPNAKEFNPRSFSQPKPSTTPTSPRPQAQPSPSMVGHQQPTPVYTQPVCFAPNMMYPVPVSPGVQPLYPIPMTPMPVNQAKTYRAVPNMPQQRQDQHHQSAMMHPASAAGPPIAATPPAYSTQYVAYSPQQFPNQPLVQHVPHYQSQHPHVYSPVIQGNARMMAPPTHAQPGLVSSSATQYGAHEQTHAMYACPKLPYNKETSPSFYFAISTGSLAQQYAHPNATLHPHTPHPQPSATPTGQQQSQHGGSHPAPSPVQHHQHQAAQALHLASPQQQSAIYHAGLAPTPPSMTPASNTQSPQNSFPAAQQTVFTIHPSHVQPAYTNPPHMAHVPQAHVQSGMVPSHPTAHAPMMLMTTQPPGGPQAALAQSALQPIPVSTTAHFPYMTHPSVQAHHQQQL
Consider `S=C(Nc1ccccc1Cl)N1CCCC(c2ccccc2)=N1`, for which the Potency result was “inactive”.

Regarding `CC[C@@]1(c2ccccc2OC)ON(c2ccccc2C(F)(F)F)C1=O`, the Potency was 22.4 µM (active).

For `CCOC(=O)c1ccc(NS(=O)(=O)c2c(C)n(C)c(=O)n(C)c2=O)cc1`, the Potency result is “inactive”.

Take `C=CCCCCCCCCC(=O)NNC1CC(=O)N(c2ccccc2)C1=O` (stereo unspecified): the Potency result was “inactive”.

For the molecule `COCCNC(=O)c1c(N)n(-c2cccc(C)c2)c2nc3ccccc3nc12`, the Potency result was “inactive”.

Consider `Cc1ccc2nc(-c3ccncc3)c(NC3CCCCC3)n2c1`, for which the Potency result is “inactive”.

In the case of `COc1ccc(/C=C2\CCc3c2nc2ccccc2c3C(=O)O)cc1OC`, the Potency entry is “inactive”.

Regarding `CCOC(=O)CSC1=N/C(=C/c2ccc(-n3cncn3)cc2)C(=O)N1C(C)=O`, the Potency entry was “inactive”.

Turning to `COc1ccc(-c2nc3ccc(C)cn3c2Cc2ccc(C)cc2)cc1OC`, the Potency is 20 µM (active).

Turning to `Brc1ccc(COc2ncnc3ccccc23)cc1`, the Potency result is “inactive”.

With `COc1ccc(-c2c3c(nc4sc(C(=O)Nc5ccccc5)c(N)c24)CCC3)cc1`, the Potency entry was “inactive”.

With `O=C(CN1CCN(Cc2ccc(F)cc2)CC1)Nc1nc2ccccc2s1`, the Potency result is “inactive”.

With `O=C(OCCN1C(=O)c2cccc3c(N4CCOCC4)ccc(c23)C1=O)c1cccc(Cl)c1`, the Potency result was “inactive”.

In the case of `O=C(OCCN1C(=O)c2cccc3c(N4CCOCC4)ccc(c23)C1=O)c1ccc(Cl)cc1`, the Potency entry is “inactive”.

On to `CC1CCN(S(=O)(=O)c2ccc(NC(=O)CN3CCCC3)cc2)CC1`, for which the Potency result was “inactive”.

For `Nc1cc(-c2ccccc2)nn1Cc1ccccc1`, the Potency entry was “inactive”.

`Cc1cccn2c(=O)c3cc(C(=O)N4CCCCC4)sc3nc12`: the Potency result is “inactive”.

Regarding `CC1=CC(C)(C)Nc2ccc(OC(=O)CCN3C(=O)c4ccccc4C3=O)cc21`, the Potency was 25.1 µM (active).

Take `N=c1oc2cc(O)ccc2cc1C(=O)Nc1ccc(F)cc1`: the Potency result was “inactive”.

`CSc1ccccc1C(=O)NCc1nc(-c2cccc(NC(=O)c3ccoc3C)c2)oc1C`: the Potency was 25.1 µM (active).

For the molecule `CC(C)c1cc(NCCOCCO)n2c(nc3ccccc32)c1C#N`, the Potency entry is “inactive”.

Regarding `C(=Cc1cnc2ccccc2n1)c1ccc2c(c1)OCO2`, the Potency result was “inactive”.

For `CCOc1ccc(S(=O)(=O)[N-]c2nc3ccccc3nc2-[n+]2ccc(NC(=O)c3cccs3)cc2)cc1`, the Potency result is “inactive”.

As to `Cc1cccc(N=Nc2c(O)[nH]c3ccc(F)cc23)c1`, the Potency entry was “inactive”.

Regarding `O=c1oc2cc(O)ccc2cc1-c1ccccc1`, the Potency entry is “inactive”.

`Cc1ccc2c(c1)c(=O)c1ccccc1n2CCCC(=O)Nc1ccc(C)c(F)c1`: the Potency result is “inactive”.

Consider `CCCCc1ccc(-c2csc(/C(C#N)=C\c3ccco3)n2)cc1`, for which the Potency result is “inactive”.

As for `COc1ccc(C(=O)C(CCCCC(CN(C)C)C(=O)c2ccc(OC)cc2)CN(C)C)cc1` (stereo unspecified), the Potency is 31.6 µM (active).

In the case of `CCN(CC)C(=O)CSc1nc2ccccc2c(=O)n1CCC(=O)N1CCN(c2ccccc2)CC1`, the Potency result is “inactive”.

In the case of `Cc1ccn2c(Nc3ccc(C(C)C)cc3)c(-c3cccnc3)nc2c1`, the Potency is 39.8 µM (active).

Consider `CCO[C@H]1OC(C(=O)N2CCN(Cc3ccc4c(c3)OCO4)CC2)=C[C@@H](c2ccc(C(F)(F)F)cc2)[C@@H]1CCCO`, for which the Potency is 35.5 µM (active).

For the molecule `O=C(Nc1ccccc1)Nc1ccccc1C(=O)NCCCN1CCOCC1`, the Potency result is “inactive”.

For the molecule `COc1cccc2sc3cc(NCCCN4CCOCC4)ccc3c(=O)c12`, the Potency result was “inactive”.

Take `CCCN(CCC)CCCN=C(S)Nc1ccc2nc3n(c(=O)c2c1)CCCCC3`: the Potency result is “inactive”.

Regarding `Cc1[nH]c2ccccc2c1/C=C/c1nc2ccccc2c(=O)n1CCO`, the Potency entry is “inactive”.

On to `N=c1n(Cc2ccc(Cl)cc2)c2ccccc2n1CC(O)COc1ccccc1` (stereo unspecified), for which the Potency was 35.5 µM (active).

Take `CCOC(=O)c1cnc2ccc3ccccc3c2c1O`: the Potency result is “inactive”.

For the molecule `CCNc1ccc2c(Cl)cc(=O)oc2c1`, the Potency entry was “inactive”.

`CCN(CC)c1ccc2cc(S(=O)(=O)c3ccc(Cl)cc3)c(=O)oc2c1`: the Potency entry was “inactive”.

With `Cc1ccc(-c2nc3ccc(C)cn3c2Cc2cccc(F)c2)cc1`, the Potency is 35.5 µM (active).

For the molecule `O=C1N=C(Nc2nc3ccccc3[nH]2)c2ccccc21`, the Potency result is “inactive”.

In the case of `CC(C)C[C@@H](CN1CCC[C@@H]1CN1C(=O)C(=O)NC[C@@H]1Cc1ccccc1)N1C[C@H](Cc2ccc(O)cc2)N(CC2CCCCCC2)C(=O)C1=O`, the Potency was 28.2 µM (active).

With `COC(=O)c1ccc(-c2sc3nc(N4CCOCC4)c4c(c3c2N)CC(C)(C)OC4)o1`, the Potency result is “inactive”.

Regarding `OCC1(CCc2ccccc2)CCN(Cc2cccn2-c2cccnc2)CC1`, the Potency entry was “inactive”.

In the case of `Cc1ccccc1/C=C/c1cc[n+](C)cc1`, the Potency entry was “inactive”.

Take `O=C(Oc1ccc(OC(=O)C2CCC2)cc1)C1CCC1`: the Potency result was “inactive”.

For `COc1ccccc1OCc1ccc(C(=O)NC(C)c2ccccc2)o1` (stereo unspecified), the Potency result was “inactive”.

Turning to `Cc1ccc(NC(=O)Cc2ccc(Cl)cc2)nc1`, the Potency result was “inactive”.

`C[C@@H]1C(c2cccc(Cl)c2)=NN(c2ccccc2)[C@H]1C(=O)N1CCOC1=O`: the Potency entry was “inactive”.

With `O=C(Cn1ncc(Cl)c(Cl)c1=O)N1CCOCC1`, the Potency was 39.8 µM (active).

In the case of `Cc1ccc(OCCCCCCN2CCNCC2)cc1`, the Potency entry was “inactive”.

For `Cc1c(NC(=O)Nc2ccc(Cl)c(Cl)c2)sc(=S)n1C`, the Potency is 39.8 µM (active).

`Cc1ccc2nc3c(cc(C(N)=S)c(=N)n3CCCOC(C)C)c(=O)n2c1`: the Potency entry is “inactive”.

Take `Nc1c(C(=O)NCCN2CCOCC2)c2nc3ccccc3nc2n1CCc1ccccc1F`: the Potency result is “inactive”.

In the case of `O=C(c1ccc(Cl)cc1)C(CN1CCCCC1)c1ccccc1` (stereo unspecified), the Potency is 31.6 µM (active).

With `Cc1ccc(S(=O)(=O)c2nnn3c2nc(NC2CCN(Cc4ccccc4)CC2)c2ccccc23)cc1C`, the Potency is 39.8 µM (active).

Regarding `COc1cc(/C=C(\C#N)c2ccccn2)ccc1OCc1ccccc1`, the Potency result was “inactive”.

As to `COCCC(=O)NCC1Cc2cc(Cl)cc(-c3ccc4[nH]ccc4c3)c2O1` (stereo unspecified), the Potency result is “inactive”.

As for `COc1cc(/C=C2\C(=N)N3N=C(CC(=O)N4CCCCC4)SC3=NC2=O)ccc1O`, the Potency result was “inactive”.

With `COc1ccc(N2C(=O)CC(Sc3nnc(-c4ccccc4F)n3C)C2=O)cc1` (stereo unspecified), the Potency is 39.8 µM (active).

For the molecule `Cc1nc(CS(=O)(=O)c2ccccn2)sc1C(=O)NNC(=O)c1ccccc1`, the Potency entry is “inactive”.

As to `CCCCN(CCCC)C(=O)C[n+]1cccc(/C=N/O)c1`, the Potency entry was “inactive”.

`O=C(COc1ccc(Cl)cc1)NNC(=O)CSc1nncs1`: the Potency result is “inactive”.

For `Cc1cc(F)ccc1NC(=O)c1sc2nc(-c3cccs3)ccc2c1N`, the Potency result is “inactive”.

For the molecule `C#CCOCCOCCOCCNc1nc(N2CCN(C(=O)CCCCCCCCCCNC(=O)[C@H](CCCCN)n3cc(C[C@@H](C)CC)nn3)CC2)nc(N2CCN(C(=O)CCCCCCCCCCNC(=O)[C@H](CCCN=C(N)N)n3cc(C[C@@H](C)CC)nn3)CC2)n1`, the Potency was 20 µM (active).

Turning to `CCOc1ccc(N2C(=O)/C(=C\c3ccc(OC)c(O)c3)S(=O)(=O)C2c2cccc([N+](=O)[O-])c2)cc1` (stereo unspecified), the Potency entry was “inactive”.

Regarding `CCC(C)n1c(=N)c(C(=O)NCc2ccco2)cc2c(=O)n3cc(C)ccc3nc21` (stereo unspecified), the Potency entry is “inactive”.

In the case of `O=C(COc1ccc2ccc(=O)oc2c1)OCc1ccccc1`, the Potency entry was “inactive”.

Take `COc1ccccc1N1N=C(c2cccs2)CC1c1ccccc1` (stereo unspecified): the Potency result was “inactive”.

On to `COc1ccccc1C(=O)Nc1c(C(=O)N(C)Cc2ccccc2)sc2nc(C)c(Cl)c(C)c12`, for which the Potency was 11.2 µM (active).

With `Oc1c(C(Nc2cccc(C(F)(F)F)c2)c2ccncc2)ccc2cccnc12` (stereo unspecified), the Potency result was “inactive”.

As for `CCCn1c(=N)c(C(=O)NC2CCCC2)cc2c(=O)n3cccc(C)c3nc21`, the Potency result was “inactive”.

As for `Cc1c(NS(=O)(=O)c2ccc(NCCN3CCOCC3)c([N+](=O)[O-])c2)c(=O)n(-c2ccccc2)n1C`, the Potency entry is “inactive”.

For `COc1ccc2cc(-c3nc4ccc(C(=O)O)cc4[nH]3)c(=O)oc2c1`, the Potency entry is “inactive”.

`Brc1cc(-c2ccccc2)nc(-c2ccccc2)n1`: the Potency was 39.8 µM (active).

For `CCOc1cccc(/C=N/NC(=O)CC2C(=O)NN=C2C)c1O` (stereo unspecified), the Potency result is “inactive”.

With `CS(=O)(=O)c1ccc(C(=O)OCc2nnc(-c3ccc(Cl)cc3)o2)cc1[N+](=O)[O-]`, the Potency was 28.2 µM (active).

Take `COc1cc(/C=C2\C(=N)N3N=CSC3=NC2=O)cc(Br)c1OC(=O)c1ccco1`: the Potency entry was “inactive”.

In the case of `Cc1nn(C)cc1N1C(=O)c2cccc3c(N)ccc(c23)C1=O`, the Potency result is “inactive”.

For `CCCCc1c(-c2ccccc2)ncn1CCc1ccccc1OC`, the Potency is 35.5 µM (active).

For the molecule `Cc1ccc2c(Cl)cc(Cl)c(OCC(=O)OCC(=O)Nc3ccc(C#N)cc3)c2n1`, the Potency entry is “inactive”.

Turning to `Cc1cc(O)cc2c(=O)c3ccccc3sc12`, the Potency entry is “inactive”.

As to `O=C(NCCN1C(=O)S/C(=C\c2ccc(Cl)c([N+](=O)[O-])c2)C1=O)C1=COCCO1`, the Potency was 25.1 µM (active).

On to `CC(=O)c1ccc2cccc3c2c1NC(C)=N3`, for which the Potency entry is “inactive”.

For `Cc1ccc(NC(=O)C2CC(=O)N(C(C)C)C2)cc1C` (stereo unspecified), the Potency entry was “inactive”.

`COCCNC(=O)/C(C#N)=C/c1c(N2CCN(C)CC2)nc2c(C)cccn2c1=O`: the Potency entry is “inactive”.

Regarding `COc1ccc(/C=C2\Oc3cc(OCC(=O)N4CCC[C@H]4C(=O)O)ccc3C2=O)c(OC)c1`, the Potency result was “inactive”.

On to `CCCCc1c(-c2ccccc2OC)ncn1C1CCCC1`, for which the Potency was 22.4 µM (active).

Regarding `CCC/C=C/c1ccc(CN2C(C(C)C)C(=O)N(Cc3cn(CCC4OCCO4)nn3)CCS2(=O)=O)cc1` (stereo unspecified), the Potency was 35.5 µM (active).

Consider `CCOc1cc(NC(=O)c2cccs2)c(OCC)cc1NC(=O)c1ccccn1`, for which the Potency result was “inactive”.

Consider `COc1ccc(C2C3=C(CCCC3=O)N(CC(=O)O)C3=C2C(=O)CCC3)cc1`, for which the Potency entry is “inactive”.

For the molecule `COc1ccc(/C(C)=N/Nc2nc3ccccc3n3cnnc23)cc1OC`, the Potency result was “inactive”.

`CN(C)C(=O)c1cccc(-c2cnc3c(NC=O)cc(-c4cccc(C(F)(F)F)c4)cn23)c1`: the Potency was 39.8 µM (active).

For the molecule `COc1ccc(OC)c(C(=O)/C=C/c2cccnc2)c1`, the Potency is 39.8 µM (active).

In the case of `C=CCOc1ccc(C2C(C(=O)c3ccco3)=C(O)C(=O)N2c2nnc(C)s2)cc1` (stereo unspecified), the Potency entry is “inactive”.

As to `Nc1[nH]cnc2c(C3OC(CO)C(O)C3O)cnc1-2` (stereo unspecified), the Potency was 0.299 µM (active).

Turning to `COc1ccc(-c2nc(CN3CCN(Cc4cccc(Cl)c4)CC3)c(C)o2)cc1`, the Potency result is “inactive”.

Regarding `CCN(CC)c1ccc2cc(C(N)=O)/c(=N\NC(=O)c3ccncc3)oc2c1`, the Potency result was “inactive”.

On to `COc1cc(Nc2ccccn2)cc(C(=O)Nc2cccc(C(F)(F)F)c2)c1`, for which the Potency was 28.2 µM (active).

`CN(C)c1ccccc1-c1cc(NC=O)c2ncc(-c3cccc(C(F)(F)F)c3)n2c1`: the Potency entry is “inactive”.

In the case of `CCC(C(=O)NCc1cccc(C)c1)n1nc(C)c2c(C)n(-c3ccccc3)nc2c1=O` (stereo unspecified), the Potency result is “inactive”.

Consider `COc1cc2nc(NC(=O)c3ccc(S(=O)(=O)N4CCCC4)cc3)sc2cc1OC`, for which the Potency entry was “inactive”.

As to `NC(=O)c1nc(-c2ccccc2)c(-c2ccccc2)nc1O`, the Potency entry was “inactive”.

Turning to `O=C(CN1CCN(c2ccccc2)CC1)Nc1scc2c1c(=O)oc1ccccc12`, the Potency result is “inactive”.

For `COc1ccc(Cl)cc1CC1(C)C(=O)Nc2ccc(S(=O)(=O)NC3CCCCC3)cc21` (stereo unspecified), the Potency was 35.5 µM (active).

In the case of `CCOc1ccc(-c2cn3c(n2)sc2cc(C(=O)NCCCN4CCCCCC4)ccc23)cc1`, the Potency is 22.4 µM (active).
